Drawing on PubChem BioAssay (NCI), this text covers growth inhibition for 20 molecules.

Assay [1] is described as follows: NCI Yeast Anticancer Drug Screen. Data for the rad50 strain (AID 155).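 Further: 0% = growth of vehicle-only cultures of the same strain.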 As to conditions: S. cerevisiae rad50 strain growth inhibition; at 50.0 µM; hits give high values. An outline of the steps:
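Inhibition values express reduced yeast growth in compound-treated cultures relative to vehicle-treated controls.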

Assay [2] in a line: NCI Yeast Anticancer Drug Screen. Data for the mec2-1 strain (AID 157). The note with it: S. cerevisiae mec2-1 strain, at 50.0 µM, hits give high values. An outline of the steps:
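Each compound was tested on mec2-1 yeast, a strain altered in DNA damage repair or cell cycle control. Growth inhibition is reported relative to vehicle.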

The nature of assay [3]: NCI Yeast Anticancer Drug Screen. Data for the sgs1 mgt1 strain (AID 161).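 Further: 0% = growth of cultures given vehicle only.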 As to conditions: S. cerevisiae sgs1 mgt1 strain, at 50.0 µM, hits give high values. The essentials: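 Inhibition of yeast growth, normalised to vehicle-treated controls, is reported for a strain bearing genetic alterations in DNA damage repair.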
A short description of assay [4]: NCI Yeast Anticancer Drug Screen. Data for the cln2 rad14 strain (AID 165).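 Further: 0% = growth equal to vehicle treated cultures.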 The note with it: S. cerevisiae cln2 rad14 strain, at 50.0 µM, hits give high values. An outline of the steps: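 Test compounds were added to cln2 rad14 yeast cultures; inhibition of growth was then determined by comparison with vehicle treatment.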
Assay [5] is described as follows: NCI Yeast Anticancer Drug Screen. Data for the bub3 strain (AID 167). The note with it: S. cerevisiae bub3 mutant strain, at 50.0 µM, hits give high values. An outline of the steps: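 Steps: expose the mutant yeast strain to compound; grow alongside vehicle-treated cultures; measure growth; express inhibition against the vehicle cultures.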
Assay [6] in a line: NCI Yeast Anticancer Drug Screen. Data for the mlh1 rad18 strain (AID 175). The note with it: S. cerevisiae mlh1 rad18 strain growth inhibition; at 50.0 µM; hits give high values. The essentials:
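Inhibition values reflect reduced growth of mutant yeast versus vehicle-treated controls following compound exposure; the mutations affect DNA damage repair.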

About 79,000 compounds went through this panel and 15% of them were active in at least one assay; those are over-represented in the sample as a whole. Unmarked numbers belong to inactive results. The source made the active and inactive calls. No stated cut-off is given here; in the data, active means growth inhibition above about 70%; inactive means the rest. Where a SMILES comes first, the peptide text is derived from it. [ ]: non-standard residue; d: D form. The star is where a group is joined. Cbz = O=C(OCc1ccccc1)*; Nva = CCC[CH](N)C(=O)O

Regarding `O=[N+]([O-])c1ccc(Cn2on2-c2ccccc2)cc1`, the growth inhibition was 8.55% in assay [1]; 21.1% in assay [2]; 9.1% in assay [3]; -16.7% in assay [4]; 24.4% in assay [5]; -23.9% in assay [6].

As for `O=C(Nc1cc2[nH]c(=O)c3ccccc3c2cc1[N+](=O)[O-])C(F)(F)F`, the growth inhibition in assay [1] was 40%; in assay [2] it was -5.85%; in assay [3], 10.8%; in assay [4] it was 0.9%; in assay [5] it was -12.4%; in assay [6] it was 0.25%.

With `Cc1[nH]c(N)nc(=S)c1CCC(C)C`, the growth inhibition is -16.6% in assay [1]; -9.7% in assay [2]; -1.05% in assay [3]; -100% in assay [4]; -1.55% in assay [5]; 17.2% in assay [6].

As for `CCOC(=O)c1cc2c(oc1=O)-c1cc(C)ccc1OC2C` (stereo not given), the growth inhibition is -9.45% in assay [1]; -14.8% in assay [2]; 8.75% in assay [3]; -40.6% in assay [4]; -38.4% in assay [5]; 11.1% in assay [6].

Take `O=c1ccc(=O)n(-c2ccc(Cl)cc2)[nH]1`: the growth inhibition in assay [1] was -8.1%; in assay [2] it was -21.8%; in assay [3], -12.7%; in assay [4] it was 23.4%; in assay [5] it was -6%; in assay [6], -9.9%.

As for `O=C(NC1CC12c1ccccc1-c1ccccc12)Oc1ccc2ccccc2c1` (stereo not given), the growth inhibition in assay [1] was 68.4%; in assay [2], 18.8%; in assay [3] it was 60.9%; in assay [4] it was 45.8%; in assay [5], 55.2%; in assay [6], 57.4%.

Regarding `COc1ccc(NS(=O)(=O)c2ccc(NC(=O)NCCCl)cc2)nn1`, the growth inhibition in assay [1] was 13%; in assay [2], -0.2%; in assay [3], -9.85%; in assay [4] it was 8.95%; in assay [5] it was 2.55%; in assay [6], 5.85%.

With `Cc1cc2nc3c(=O)[nH]c(=O)nc-3n(CCO)c2cc1C`, the growth inhibition in assay [1] was -0.5%; in assay [2], 1.5%; in assay [3], 8.6%; in assay [4] it was -39.4%; in assay [5], 6.15%; in assay [6], -9.95%.

In the case of `Fc1ccc(Nc2cc(F)cc(F)c2)cc1`, the growth inhibition in assay [1] was 22.7%; in assay [2], 8.45%; in assay [3], 17.4%; in assay [4] it was 3.2%; in assay [5], 10.6%; in assay [6] it was 11.1%.

For `C/C(=N\NC(=O)c1cc(C)nc2ccc(Br)cc12)c1ccccc1O`, the growth inhibition in assay [1] is 71.1% (active); in assay [2], 63%; in assay [3], 79.8% (active); in assay [4] it was 48.3%; in assay [5], 7.3%; in assay [6], 72.5% (active).

Regarding `CC1(C)CC(=O)C(C=NC(=O)c2ccncc2)=C(O)C1`, the growth inhibition in assay [1] is -25.1%; in assay [2], 19.7%; in assay [3], -3.55%; in assay [4], -3.8%; in assay [5] it was 14.9%; in assay [6] it was -40.4%.

For the molecule `CCCC(NC(=O)OCc1ccccc1)C(=O)NC(Cc1ccccc1)C(N)=O` (stereo not given) (Cbz-[Nva]-Phe-NH2; configuration not given here), the growth inhibition in assay [1] is -6%; in assay [2], -0.9%; in assay [3], -3.45%; in assay [4] it was -34.2%; in assay [5] it was -5.5%; in assay [6] it was 0.45%.

Take `NC1=NCCN1`: the growth inhibition was 31.9% in assay [1]; 11.3% in assay [2]; 3.5% in assay [3]; -1.85% in assay [4]; 16.8% in assay [5]; 24.3% in assay [6].

`O=C(Nc1cccc2ccccc12)c1ccc(Cl)c(Cl)c1`: the growth inhibition in assay [1] is 38.6%; in assay [2], 53.4%; in assay [3], 52.8%; in assay [4], 43.8%; in assay [5], 63.5%; in assay [6], 72.3% (active).

On to `CC1SCC(=O)N1c1nncs1` (stereo not given), for which the growth inhibition in assay [1] is -3.05%; in assay [2] it was -0.75%; in assay [3], -51.9%; in assay [4], -46.2%; in assay [5], -2.1%; in assay [6], -46.6%.

Regarding `CC1=C(O[Si](C(C)C)(C(C)C)C(C)C)C2CC1[C@@H]1C(=O)N(c3ccccc3)C(=O)[C@H]21` (stereo not given in full), the growth inhibition is -1.45% in assay [1]; -10.8% in assay [2]; -7.15% in assay [3]; 5.5% in assay [4]; -15.6% in assay [5]; -15.1% in assay [6].

For the molecule `Cc1ccc(NC(=O)Oc2ccc(Br)cc2Br)c([N+](=O)[O-])c1`, the growth inhibition in assay [1] was 9.3%; in assay [2], -1.5%; in assay [3] it was 13.7%; in assay [4] it was 11.2%; in assay [5], 4.55%; in assay [6], -6.9%.

For the molecule `CC(C)C(NC(=O)OC(c1ccccc1)c1ccccc1)C(=O)NC(CSC(c1ccccc1)(c1ccccc1)c1ccccc1)C(=O)NCC(=O)OCc1ccccc1` (stereo not given), the growth inhibition is 4.45% in assay [1]; 5.75% in assay [2]; 4.55% in assay [3]; -19.1% in assay [4]; -10.8% in assay [5]; 27.2% in assay [6].

Consider `CCCCN(CCCC)CC(O)c1cc(-c2ccccc2)nc2c(O)cccc12` (stereo not given), for which the growth inhibition in assay [1] was -28.6%; in assay [2], 22.4%; in assay [3], -18.2%; in assay [4], -14.4%; in assay [5] it was 3.6%; in assay [6] it was -12.2%.

As for `Cc1ccc(-c2cc(=O)c(=O)[nH][nH]2)cc1`, the growth inhibition is -12.5% in assay [1]; 22.1% in assay [2]; -11.6% in assay [3]; 4.85% in assay [4]; -13.7% in assay [5]; 27.2% in assay [6].
